Results on 43 sequences are retold here after publication PMC7819943, “Rice protein-binding microarrays: a tool to detect cis-acting elements near promoter regions in rice”.

Over roughly 39,000 sequences, “fluorescence intensity (a.u.)” has its median near 4,300; the highest 2% begin near 39,000. The list comes from a sample in which the highest values are over-represented; it also holds similar and randomly drawn sequences.

The target of this assay is T1, OsSMF1 (Oryza sativa, UniProt Q6ZLB0 1-436).
T1 sequence: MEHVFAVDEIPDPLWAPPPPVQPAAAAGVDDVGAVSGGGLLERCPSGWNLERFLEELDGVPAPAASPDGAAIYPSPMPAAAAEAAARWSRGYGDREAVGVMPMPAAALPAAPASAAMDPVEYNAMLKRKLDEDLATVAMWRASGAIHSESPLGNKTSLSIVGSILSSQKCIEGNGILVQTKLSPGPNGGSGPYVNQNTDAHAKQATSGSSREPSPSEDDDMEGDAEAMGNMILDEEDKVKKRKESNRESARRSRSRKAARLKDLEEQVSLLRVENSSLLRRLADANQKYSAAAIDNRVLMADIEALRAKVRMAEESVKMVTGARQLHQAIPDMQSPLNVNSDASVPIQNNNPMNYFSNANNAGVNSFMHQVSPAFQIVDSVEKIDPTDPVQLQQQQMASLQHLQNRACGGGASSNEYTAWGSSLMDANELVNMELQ
The assay can be described thus: protein-binding microarray (RPBM); PBS, 2% BSA, 51.3 ng/ul salmon testes DNA, 50 uM zinc acetate, 200 nM TF, 25 C, 1 h; high values mean tight binding. Particulars: protein: recombinant; tags: N-terminal polyhistidine and DsRed monomer fusion (pET32a); chain copies: 2; label: CyDye5-dUTP incorporated in the synthesized complementary strand; 3' TTTTT single-stranded linker to array surface; dsDNA, one strand shown. The method in brief: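 Polyhistidine-tagged DsRed fusions of transcription factors, joined at the N-terminus, were expressed in E. coli BL21-CodonPlus and isolated on Ni–NTA. They were incubated at 200 nM for 1 h at 25 °C on a custom Agilent array, double-stranded and BSA-blocked, in PBS with 2% BSA, salmon testes DNA and 50 µM zinc acetate. The binding signal is per-feature fluorescence intensity (arbitrary units) read on an Axon 4000B scanner after washing.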
In the case of “TTCAAGTCCACATGGTGCTGACGTGAAACTGTCACATACACGGAGTCACCTAGTGCAG”, the binding signal is 7250 fluorescence intensity (a.u.). Regarding “GCATAGGAAGGTGACATGGCATATCCATGTGGCGATTTTGCGGAGTCACCTAGTGCAG”, the binding signal is 7280 fluorescence intensity (a.u.). With “ACCAGTACGCATAGCATCATGTTGTTCCTGTGAAAGCATCCGGAGTCACCTAGTGCAG”, the binding signal was 3460 fluorescence intensity (a.u.). For the sequence “AGCTTCATCTGCAATCCTCCGCTGATCTCTCCCTGTCCGGCGGAGTCACCTAGTGCAG”, the binding signal was 3940 fluorescence intensity (a.u.).

Turning to “CCATCGCCGCCGCCCTCTTCTTCTTCTTCTTGCGAAGCAACGGAGTCACCTAGTGCAG”, the binding signal is 19100 fluorescence intensity (a.u.). Regarding “AAGAGATCCTTGTGTTTCGGAAGAATTTTGGTTGGTGTATCGGAGTCACCTAGTGCAG”, the binding signal was 23500 fluorescence intensity (a.u.).

On to “CATAATATGGTAGTGTTGTTTCTCATGCAAGTATTGGCGTCGGAGTCACCTAGTGCAG”, for which the binding signal was 3160 fluorescence intensity (a.u.). Take “TTATTTTGGTCAGTTGAAGTGTGGAAAATGGTGAAAATCTCGGAGTCACCTAGTGCAG”: the binding signal was 3880 fluorescence intensity (a.u.). On to “TTTCAGAGTTTGAAGTTGGAAATCAACCTTGTTGTTCTCTCGGAGTCACCTAGTGCAG”, for which the binding signal was 63100 fluorescence intensity (a.u.). Regarding “ACAAGTTGGAGCTACTTTCTTTTGAAATGACAGATCAACTCGGAGTCACCTAGTGCAG”, the binding signal is 3250 fluorescence intensity (a.u.).

Regarding “GCAGAGGAACCTTGGTAGTAGTATTTGGTTTCTCAGAAGTCGGAGTCACCTAGTGCAG”, the binding signal is 52600 fluorescence intensity (a.u.).

“GAGAGCTCCCTTTTCGTACCACCTCGCCGCGTCGGCTGCTCGGAGTCACCTAGTGCAG”: the binding signal is 4870 fluorescence intensity (a.u.). On to “AGCCGCGGTCACGCACGCCACGCGTTCGATCGATCGATCACGGAGTCACCTAGTGCAG”, for which the binding signal is 4120 fluorescence intensity (a.u.). Take “GCTGGCTGGATTGCCACGTGTATGTCACGTAGGATAAAACCGGAGTCACCTAGTGCAG”: the binding signal was 14300 fluorescence intensity (a.u.). Regarding “GTTGACCCGCAGTTCCCCTTTGTTTTCCACGTGTTTCTTCCGGAGTCACCTAGTGCAG”, the binding signal is 7790 fluorescence intensity (a.u.). On to “CGGACGTCCCACACGCTTGGTGTCACGACGAGAGGAACCTCGGAGTCACCTAGTGCAG”, for which the binding signal is 3450 fluorescence intensity (a.u.). Turning to “AAACATCAATTGTATTATCCTTGAAAAGAAGGCACATCACCGGAGTCACCTAGTGCAG”, the binding signal was 44800 fluorescence intensity (a.u.). For the sequence “ATCAAAGAGGATTCTGTATTGTATTGGCAACAACCGAAAACGGAGTCACCTAGTGCAG”, the binding signal was 13800 fluorescence intensity (a.u.). In the case of “CTTGAAGGAAAACAAGTATAAGGTTCATCCTCATCATCACCGGAGTCACCTAGTGCAG”, the binding signal was 3270 fluorescence intensity (a.u.).

In the case of “ATTGAAAATTTTGTTTGAGTGCACATCGTGTGCATTTTATCGGAGTCACCTAGTGCAG”, the binding signal was 8920 fluorescence intensity (a.u.). “AAATTTTAATACGTGTAGCATTGCTCCCGGTAATGTATTTCGGAGTCACCTAGTGCAG”: the binding signal was 3700 fluorescence intensity (a.u.). On to “ATAGAGATCACAGTCACACACATATGGCCTGTGCATTTACCGGAGTCACCTAGTGCAG”, for which the binding signal is 3720 fluorescence intensity (a.u.).

“TGACATAGAGAGTGATCACAAGCGAAATATTTATTCGGAACGGAGTCACCTAGTGCAG”: the binding signal was 48300 fluorescence intensity (a.u.).

For “CGAAAATGATCTGACACTTATTCGAAAGCAACGTCACAAGCGGAGTCACCTAGTGCAG”, the binding signal is 4300 fluorescence intensity (a.u.). Turning to “GGAGAAACAATATTCGTCATACATTTTGAACCAGATCAAGCGGAGTCACCTAGTGCAG”, the binding signal is 31700 fluorescence intensity (a.u.). As to “GGCCAGGATGATCGAGCACTTGGTTGTGACACAGAGGGTGCGGAGTCACCTAGTGCAG”, the binding signal is 3220 fluorescence intensity (a.u.).

For the sequence “ATTTGGTATGACTTGGCTTCAAACCAAGATGGTCCGGAGTCGGAGTCACCTAGTGCAG”, the binding signal was 5390 fluorescence intensity (a.u.). In the case of “CCCACATCGCTCCGCGTCATTAGATTTAGCACTTTATCTTCGGAGTCACCTAGTGCAG” it was 5240 fluorescence intensity (a.u.); in that of “TGCGCCGTCTGCGTCAGCGTGCCTCGTCGCAGTCGCAGGCCGGAGTCACCTAGTGCAG”, 6400 fluorescence intensity (a.u.). As to “CATGTTCGTGCGCCGTCACTACAGGCACCTCGCTGTCAACCGGAGTCACCTAGTGCAG”, the binding signal was 40100 fluorescence intensity (a.u.). With “CGCCATGTGTCAACTGGCATGGCCGTGCGCTGGCACACACCGGAGTCACCTAGTGCAG”, the binding signal is 5160 fluorescence intensity (a.u.). With “CGGAGAGGGAGAAGGAGAGGAGAGGGGCTGATAGGTGGGGCGGAGTCACCTAGTGCAG”, the binding signal was 3520 fluorescence intensity (a.u.). On to “TTGTACCAGCTAACTCATCACCACGCAGGCCAGAGTAGTACGGAGTCACCTAGTGCAG”, for which the binding signal is 45900 fluorescence intensity (a.u.). Turning to “CTATAAACTTAGTTAAACTAAAGCTGCTATTTAACTTTGACGGAGTCACCTAGTGCAG”, the binding signal was 3280 fluorescence intensity (a.u.).

Regarding “TCTGCTGATGATCTCTCTCTCTCTCTGTTTCAAAGCTGATCGGAGTCACCTAGTGCAG”, the binding signal was 44700 fluorescence intensity (a.u.). On to “TACATTATATTCAATTCTAACTTTCGGAAATATTATATAGCGGAGTCACCTAGTGCAG”, for which the binding signal is 26900 fluorescence intensity (a.u.).

As to “AAACGATAATATACCTTGTATAGTCATCCAACTCTTATTTCGGAGTCACCTAGTGCAG”, the binding signal was 3630 fluorescence intensity (a.u.).

In the case of “CCTGAGGAGGGAAGGGTCGATGTGGAGGAGCGGCGGCGACCGGAGTCACCTAGTGCAG”, the binding signal was 3500 fluorescence intensity (a.u.). Regarding “GAGGAGTGGGAGGAAAATGAGTGGTGGGGAAAGGATAGGGCGGAGTCACCTAGTGCAG”, the binding signal is 4150 fluorescence intensity (a.u.).

As to “TCTGAGTTACTTCCAAGTTGACTAGTTACCTCTTACTACCCGGAGTCACCTAGTGCAG”, the binding signal was 3260 fluorescence intensity (a.u.).

As to “AGCACACATACTAGTACTATATGACAAGTCCACGGAGAGCCGGAGTCACCTAGTGCAG”, the binding signal was 3760 fluorescence intensity (a.u.). Then “AGACCACATAGAATGGAAGCGTCATCAGTTTCCACGCAATCGGAGTCACCTAGTGCAG”, with 6480 fluorescence intensity (a.u.); and “CTTCATACTGCAGTATCTGAAAAGATGTCATTGTAAAGTTCGGAGTCACCTAGTGCAG”, with 3140 fluorescence intensity (a.u.).
